A short description of the assay: viability loss of caspase-8 NB7 cells with TRAIL – with/without TRAIL, luminescence panel, confirmation (AID 651596). The note with it: NB7 neuroblastoma + caspase-8, without TRAIL, NB7 Caspase-8, without TRAIL, mean of runs, at 10 µM.
Turning to `Cc1ccccc1C(=O)N1CCN(c2ccc(NC(=O)c3ccc([N+](=O)[O-])o3)cc2)CC1`, the activity was determined as 99.5%.
Then `Clc1nc2ccccc2cc1/C=N/Nc1nc2ccccc2[nH]1`, with 81.5%; and `Nc1nc(CCl)nc(N(c2ccccc2)c2ccccc2)n1`, with 98.7%; and `CC(C)N(CC(=O)Nc1ccc(Cl)cc1C(F)(F)F)C(=O)CCl`, with 96.2%.
Regarding `O=C(Nc1cc(S(=O)(=O)N2CCOCC2)ccc1N1CCOCC1)c1ccc([N+](=O)[O-])s1`, the activity was determined as 41.4%.
Turning to `O=C(OCn1ncc(Cl)c(Cl)c1=O)c1ccc(C(F)(F)F)cc1`, the activity was found to be 94%.
The result for `O=C(Cc1ccsc1-c1ccccc1)NO` reads 72.3%; that for `CCOC(=O)CNC(=O)CSc1nnc(NC(=O)c2ccc(C)cc2)s1`, 92.5%; that for `O=C1C(=Cc2ccc(Cl)cc2)CCc2ccccc21`, 78.7%.
Regarding `Cc1noc(N)c1C(=O)Nc1ccc(C(C)(C)C)cc1`, the activity came to 48.9%.
With `N#Cc1nc(Nc2cccc(Cl)c2)c2ncn(C3CCCC3)c2n1`, the activity is 57.3%.
The result for `CNc1nc(N/N=C/c2cc([N+](=O)[O-])ccc2F)nc(Nc2ccccc2)n1` reads 86.5%.
The result for `CCC(OC(=O)c1ccc(S(C)(=O)=O)c([N+](=O)[O-])c1)C(=O)NC1C2CC3CC(C2)CC1C3` (stereo not given) reads 97.7%; that for `COc1ccc(C(=O)Nc2ccc3ncccc3c2)cc1`, 85.3%; that for `Cc1ccc(C(=O)Nc2ncc(C)s2)s1`, 79%.
Then `Cc1ccc2cc(/C=N/Nc3nc4ccccc4[nH]3)c(Cl)nc2c1`, with 83.6%; and `FC(F)(F)c1cccc(CC2CN(Cc3ccccc3)Cc3ccccc3N2c2cc(Cl)cc(Cl)c2)c1` (stereo not given), with -5.7%; and `Nc1nc2ccccc2n1C(=O)c1ccc(F)cc1`, with 91%.
Regarding `CC(C)c1ccc(/C=N/NC(=O)c2ccccn2)cc1`, the activity was 76.6%.
Then `CCN1CCN(c2ccc(S(=O)(=O)N3CCCCC3)cc2NC(=O)c2ccc([N+](=O)[O-])s2)CC1`, with 54.1%.
The result for `CCOc1cc(/C=N/N=C(/N)c2nonc2N)cc(Br)c1OCc1ccc(Cl)cc1` reads 37.3%; that for `COc1ccc(-c2cc3cc4c(cc3cn2)OCO4)cc1`, 52.8%; that for `CC1CCCN(c2ncnc3c2cnn3-c2ccccc2)C1` (stereo not given), 85.1%.
The result for `CCOc1ccc2nc(NC(=O)c3ccco3)sc2c1` reads 69.8%; that for `C=CCn1c(C)cc(C(=O)COC(=O)c2n[nH]c(=O)c3ccccc23)c1C`, 57.4%; that for `CN(C)CCNC(=O)c1cccc(-c2cc(NC=O)c3ncc(-c4cccc(C(F)(F)F)c4)n3c2)c1`, 99.5%.
As for `CC(C)Nc1ccc(-n2nc3ccccc3[n+]2[O-])cc1`, the activity was 61%.
Then `CCc1ccc(-c2cc(C(=O)N/N=C/c3c[nH]c4ccccc34)[nH]n2)cc1`, with 52.2%; and `Cn1c2c(c(=O)n(C)c1=O)C(C(F)(F)F)(C(F)(F)F)N=C(c1ccc(Cl)cc1)N2`, with 52.3%.
Then `Cc1ccc(-c2nc(N/N=C/c3ccccc3[N+](=O)[O-])c3ccccc3n2)cc1`, with 82.4%.
Regarding `C[C@H](NC(=O)c1ncn2c1c(=O)[nH]c1ccc(Br)cc12)c1ccccc1`, the activity was found to be 7.95%.
Then `CCOC(=O)c1c(CSC(=N)N)n(-c2ccc(C)cc2)c2cc(Br)c(OC(C)=O)cc12`, with 81.3%; and `COc1ccc(C(=O)N/N=C/c2cccnc2)cc1`, with 40%.
Turning to `CCOC(=O)Cc1csc(NC(=O)c2cc3c(s2)CCCC3)n1`, the activity worked out at 58.8%.
Then `COc1ccc(N2Cc3ccccc3C2=O)cc1`, with 62.5%; and `Cc1nc(-c2ccc(NC(=O)c3ccccc3)cc2)cs1`, with 76.2%.
The result for `O=C(CCl)Nc1ncc(S(=O)(=O)c2ccc([N+](=O)[O-])cc2)s1` reads 92.3%.
`Cc1ccc2cc(NC(=O)c3cccc(F)c3)ccc2n1`: the activity amounted to 10.6%.
As for `C/C(=N\NC(=O)c1ccccc1O)c1cccs1`, the activity is 58.9%.
The result for `O=S(=O)(c1ccccc1)c1nnn2c1nc(NC1CCN(Cc3ccccc3)CC1)c1ccccc12` reads 48.9%.

The record behind these values is PubChem BioAssay.
